In the supplement of paper PMC8728848:
The full list was thinned out, with the strongest signals kept by preference.

Legend:
Assay in all cases: glycan array binding signal (z-score within array); higher = stronger binding
Conditions in all cases: glycan notation: IUPAC condensed, linker removed
[1] = biological target: Fuc(a1-2)Gal(b1-3)GlcNAc(b1-3)[Neu5Ac(a2-6)Gal(b1-4)GlcNAc(b1-6)]Gal(b1-4)Glc
In short: (§1)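 The binding signal is a Z-score computed within each array. Data were drawn from 3228 arrays in the Consortium for Functional Glycomics database, restricted to those with a known protein sequence. Scores were averaged over arrays of the same protein sequence at different concentrations or buffers, and over linkers, and negative values can be taken as non-binding.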

[2] = biological target: Fuc(a1-2)Gal(b1-3)[Fuc(a1-4)]GlcNAc
In short: as §1

[3] = biological target: Fuc(a1-2)Gal(b1-4)GlcNAc(b1-6)GalNAc
In short: as §1

[4] = biological target: Fuc(a1-2)Gal(b1-4)GlcNAc6S
In short: as §1

[5] = biological target: Fuc(a1-2)[Gal(a1-3)]Gal(b1-3)GalNAc(b1-3)Gal(a1-4)Gal(b1-4)Glc
In short: as §1

[6] = biological target: Fuc(a1-2)[Gal(a1-3)]Gal(b1-4)Glc
In short: as §1

[7] = biological target: Fuc(a1-2)[Gal(a1-3)]Gal(b1-4)GlcNAc(b1-6)GalNAc
In short: as §1

[8] = biological target: Fuc(a1-2)[GalNAc(a1-3)]Gal(b1-3)GalNAc(a1-3)[Fuc(a1-2)]Gal(b1-4)GlcNAc
In short: as §1

[9] = biological target: Fuc(a1-2)[GalNAc(a1-3)]Gal(b1-4)[Fuc(a1-3)]GlcNAc(b1-3)GalNAc
In short: as §1

[10] = biological target: Fuc(a1-3)[Gal(b1-4)]GlcNAc6S
In short: as §1

[11] = biological target: Gal(a1-3)Gal(b1-4)[Fuc(a1-3)]GlcNAc(b1-2)Man(a1-3)[Gal(a1-3)Gal(b1-4)[Fuc(a1-3)]GlcNAc(b1-2)Man(a1-6)]Man(b1-4)GlcNAc(b1-4)GlcNAc
In short: as §1

[12] = biological target: Gal(a1-4)Gal(b1-3)GlcNAc(b1-2)Man(a1-3)[Gal(a1-4)Gal(b1-3)GlcNAc(b1-2)Man(a1-6)]Man(b1-4)GlcNAc(b1-4)GlcNAc
In short: as §1

[13] = biological target: Gal(a1-4)Gal(b1-4)GlcNAc(b1-2)Man(a1-3)[Gal(a1-4)Gal(b1-4)GlcNAc(b1-2)Man(a1-6)]Man(b1-4)GlcNAc(b1-4)GlcNAc
In short: as §1

[14] = biological target: Gal(a1-4)Gal(b1-4)GlcNAc(b1-3)Gal(b1-4)Glc
In short: as §1

Gal(b1-3)Gal(b1-4)GlcNAc = biological target: Gal(b1-3)Gal(b1-4)GlcNAc
In short: as §1

Gal(b1-3)GalNAc = biological target: Gal(b1-3)GalNAc
In short: as §1

[15] = biological target: Gal(b1-3)GalNAc(a1-3)[Fuc(a1-2)]Gal(b1-4)Glc
In short: as §1

[16] = biological target: Gal(b1-3)GalNAc(a1-3)[Fuc(a1-2)]Gal(b1-4)GlcNAc
In short: as §1

Gal(b1-3)GalNAc(b1-3)Gal = biological target: Gal(b1-3)GalNAc(b1-3)Gal
In short: as §1

[17] = biological target: Gal(b1-3)GalNAc(b1-3)Gal(a1-4)Gal(b1-4)Glc
In short: as §1

[18] = biological target: Gal(b1-3)GalNAc(b1-4)Gal(b1-4)Glc
In short: as §1

[19] = biological target: Gal(b1-3)GalNAc(b1-4)[Neu5Ac(a2-3)]Gal(b1-4)Glc
In short: as §1

B1: Epa10 (protein)
chain: MNEKIFRYLTLLFLFELARSLPVEDKLNIKKVFEKRAVDFTPFAHYPRPEGCSSPPNSVSVGLHMNLYNYPYLYVKPSTKGMFTNDTNSDADGETDGDSAGGIEGRAGQCWNPEYQDPNFPRFGYKQYGEFGASDNVNGDISWDHNEFTEGCKPVLAALPPGYNYPDEITFSNFTMVLSGYFKPKTSGVYKFELKADDFILFNFGAKNAFECCNREESIDNFGPYVAYAMWPNQADQELEVYLFEDSYYPLRLFYNNRDYHSKFKIGFYPPGQTTITFDFDGYLFMLDDTGNECRDSIRYRTVCDDKVVDDTTYSTRYSTSMVPGGGSDVITIYYIRMKCEEEDCLGQWDPINNVCYSPDDCADDGGYWNGQMCDQSCKLEGGIVNPDTGDCDKSCIESGGFLDENGNCDTTCRDDGGMLVEGQCDYQCKEAGGILVGDHCDTTCVDSGGKLNEDGTCDHSCRDQGGQLDENGECDTSCKDSGGMLIEGECDTSCKDEGGQLDDNNECINHCKDQGGIIDENGNCDTSCKDSGGKLDESGACDTSCRDDGGIIDENGNCNTTCRDDGGIIVGDHCDTSCRDAGGILIEDHCDTTCRDSGGKLNEDGTCDHSCRDQGGQLDENGKCDYSCKNGGGKLDEDGNCDMSCKENGGKLDENGDCDLSCKEDGGKLDGNGDCDYSCKEEGGVIDESGNCNTTCKDSGGQIIDGECNYGCIEVGGVVIDGECDTSCIDSGGILDGDGNCDRSCIESGGVLEDGACNTTCRDSGGQLNVDGTCDTSCRDDGGMLVEGQCDYQCKEAGGILEDGECVFPPTSSSTSETSSTTDQSSLQSDDSSMESSSTPMDSSTIESSSSEIITSESESESVPIASSSSEVMTSESESESIPILTSSSEIPIASSSSEIPVASSSSEIIIPESESESVPVASSSSEIPIASSSSEIPVASSSSEIPVASSSSEIIIPESESESIPIESTSSEAVSSRSESDSSYPTPTPTTTTITTWPNPIQPTTSNSSPIVSSSTETPGIAESSSRISDLESSRRTSILGDDRTRTRTTITSTITEDGQIITITTTVTGFVPEPTGETEGNGSDDENPENPIENNTDENEFLDPEFTDDIPDDPAGPEDNGNGPVNPEQGNDNDPVNLEDSGNNGAVNPEQAPVNDEDNGGNDPVNPEQDNNNGPANPGQDSTNGSGNSDQIDNNPPTPEENAGDGNSNGNDPADPSRRTSILGDERTRASPGGTSQPTGANGNVNGNSPGANVNGGGTGNSNNNNNNNNNNNNGNAPNGGDGSNGDANQGPSRRTSLLGDERTRAGQAAPTGGSSPDNGIAGDTSNNGGAIVSQQVDDGGAGSPRRTSILGDVRSRTTLNGEVLNFEGSGVRRAVAGNLALPLMMVGLVFNL
Question: Which results are given for B1?
Answer: glycan array binding signal (z-score) [1]: -0.195; glycan array binding signal (z-score) [2]: -0.222; glycan array binding signal (z-score) [3]: -0.172; glycan array binding signal (z-score) [4]: -0.198; glycan array binding signal (z-score) [5]: -0.256; glycan array binding signal (z-score) [6]: -0.272; glycan array binding signal (z-score) [7]: -0.16; glycan array binding signal (z-score) [8]: -0.215; glycan array binding signal (z-score) [9]: -0.113; glycan array binding signal (z-score) [10]: -0.223; glycan array binding signal (z-score) [11]: 0.134; glycan array binding signal (z-score) [12]: 3.35; glycan array binding signal (z-score) [13]: 1.46; glycan array binding signal (z-score) [14]: 1.2; glycan array binding signal (z-score) (Gal(b1-3)Gal(b1-4)GlcNAc): 4.92; glycan array binding signal (z-score) (Gal(b1-3)GalNAc): 3.84; glycan array binding signal (z-score) [15]: 3.03; glycan array binding signal (z-score) [16]: 3.87; glycan array binding signal (z-score) (Gal(b1-3)GalNAc(b1-3)Gal): 6.03; glycan array binding signal (z-score) [17]: 4.11; glycan array binding signal (z-score) [18]: 17; glycan array binding signal (z-score) [19]: 4.18
